21 molecules from PubChem BioAssay can be followed below.

Unmarked numbers belong to inactive results. For part of these data: Measured potencies and affinities stand elsewhere. The source made the active and inactive calls. Unless noted, no rule for the calls is given here.

Assay [1] in a line: antimalarial activity against Dd2 strain (AID 2302;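 active = growth inhibition above 50% at the single 2 µM test dose, taken to imply half-maximal potency below 2 µM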;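 also: 0% = DMSO untreated growth and 100% = chloroquine plus artemisinin killed control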). The settings on record: P. falciparum Dd2 in RBCs, LDH growth readout, 72 h; at 2 µM; hits give high values.
A short description of assay [2]: human hepatoma cell viability loss – ATP luminescence, cytotoxicity control for P. falciparum antimalarial project, primary screen (AID 2303;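 active = inhibition above 50%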;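 also: 0% = DMSO wells and 100% = digitonin-killed cells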). The note with it: HepG2 viability, 24-48 h, at 10 µM, hits give high values.
Assay [3] has as its target L-lactate dehydrogenase (Plasmodium falciparum (isolate CDC / Honduras)) (UniProt Q27743). Kind of assay: PfLDH activity inhibition – cell lysate, 3D7 strain, counter-screen for P. falciparum growth inhibition project (AID 2304).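 Also: 0% = vehicle and 100% = reference inhibitor.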 The settings on record: P. falciparum 3D7 crude extract, LDH APAD/NBT absorbance; at 2 µM; hits give high values.
A short description of assay [4]: inhibition of 3D7 malaria parasite growth – strain 3D7 (AID 2306).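 Also: 0% = DMSO wells and 100% = chloroquine plus artemisinin control wells.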 The note with it: P. falciparum 3D7 erythrocytic growth, LDH absorbance, 72 h; at 2 µM; hits give high values.
In assay [5] the target is Calcium-dependent protein kinase 1 (Plasmodium falciparum (isolate 3D7)) (UniProt P62344). Kind of assay: PfCDPK1 kinase inhibitors, biochemical, TCAMS library (AID 1159585; cut-off not given, nearly all actives have IC50 up to about 0.98 µM;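 also: inhibitors leave more ATP so luminescence rises with inhibition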). The note with it: recombinant PfCDPK1, Kinase-Glo ATP depletion luminescence.
The target in assay [6] is Plasmodium falciparum protein kinase 6 (PK6, PF3D7_1337100) (UniProt Q8IDW1). The assay can be described thus: PfPK6 kinase inhibitors, biochemical, TCAMS library (AID 1159586). The settings on record: recombinant PfPK6, Kinase-Glo ATP depletion luminescence. (In general: In Kinase-Glo more light means more ATP remaining.)
In assay [7] the target is Protein kinase 7 (PK7), Plasmodium falciparum 3D7 (PF3D7_0213400) (UniProt Q7YTF7). The assay can be described thus: inhibition of Plasmodium PK7 catalytic activity – biochemical, TCAMS antimalarial set, Kinase-Glo luminescence (AID 1159587). The settings on record: recombinant PfPK7, Kinase-Glo ATP depletion luminescence.
The target of assay [8] is Calcium-dependent protein kinase 4 (Plasmodium falciparum (isolate 3D7)) (UniProt Q8IBS5). The assay can be described thus: PfCDPK4 kinase inhibitors, biochemical, TCAMS library (AID 1159588; cut-off not given, nearly all actives have IC50 up to about 0.91 µM). The note with it: recombinant PfCDPK4, Kinase-Glo ATP depletion luminescence.
Chain of Calcium-dependent protein kinase 4 (Plasmodium falciparum (isolate 3D7)) (Q8IBS5 whole entry, looked up): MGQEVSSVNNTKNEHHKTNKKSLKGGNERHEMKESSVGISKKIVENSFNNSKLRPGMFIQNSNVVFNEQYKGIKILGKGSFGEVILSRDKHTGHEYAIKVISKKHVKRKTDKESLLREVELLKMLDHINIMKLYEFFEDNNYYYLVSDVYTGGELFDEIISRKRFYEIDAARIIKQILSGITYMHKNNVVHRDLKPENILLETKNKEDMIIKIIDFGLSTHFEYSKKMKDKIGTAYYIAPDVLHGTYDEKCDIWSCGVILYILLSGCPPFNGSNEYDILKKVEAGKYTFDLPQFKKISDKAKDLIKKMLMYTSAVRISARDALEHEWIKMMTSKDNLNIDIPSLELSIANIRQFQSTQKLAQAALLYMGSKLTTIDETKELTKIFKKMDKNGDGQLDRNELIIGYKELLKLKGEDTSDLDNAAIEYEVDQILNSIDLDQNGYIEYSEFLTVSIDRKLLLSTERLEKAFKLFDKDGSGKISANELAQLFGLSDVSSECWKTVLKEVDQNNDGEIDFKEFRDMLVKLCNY

Chain of Protein kinase 7 (PK7), Plasmodium falciparum 3D7 (PF3D7_0213400) (Q7YTF7 1-343): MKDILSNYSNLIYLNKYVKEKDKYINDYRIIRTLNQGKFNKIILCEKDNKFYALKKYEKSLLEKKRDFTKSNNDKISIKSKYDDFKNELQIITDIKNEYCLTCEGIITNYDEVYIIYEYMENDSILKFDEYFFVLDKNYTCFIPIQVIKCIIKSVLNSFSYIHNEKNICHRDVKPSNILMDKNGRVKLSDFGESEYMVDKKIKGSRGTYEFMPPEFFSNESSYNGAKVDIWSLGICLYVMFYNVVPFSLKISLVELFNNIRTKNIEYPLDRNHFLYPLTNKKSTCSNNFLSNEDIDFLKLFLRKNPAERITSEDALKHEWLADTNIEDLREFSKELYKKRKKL
Chain of L-lactate dehydrogenase (Plasmodium falciparum (isolate CDC / Honduras)) (Q27743 whole entry, looked up): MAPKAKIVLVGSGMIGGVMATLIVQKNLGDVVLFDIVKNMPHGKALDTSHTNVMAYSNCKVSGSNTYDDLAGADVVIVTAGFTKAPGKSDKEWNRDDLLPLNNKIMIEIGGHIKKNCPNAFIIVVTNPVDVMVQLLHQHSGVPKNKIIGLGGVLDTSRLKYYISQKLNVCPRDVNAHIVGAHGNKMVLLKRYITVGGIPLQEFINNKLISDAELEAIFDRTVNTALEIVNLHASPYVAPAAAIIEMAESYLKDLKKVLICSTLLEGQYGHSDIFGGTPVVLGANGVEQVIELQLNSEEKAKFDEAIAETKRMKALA
Chain of Calcium-dependent protein kinase 1 (Plasmodium falciparum (isolate 3D7)) (P62344 whole entry, looked up): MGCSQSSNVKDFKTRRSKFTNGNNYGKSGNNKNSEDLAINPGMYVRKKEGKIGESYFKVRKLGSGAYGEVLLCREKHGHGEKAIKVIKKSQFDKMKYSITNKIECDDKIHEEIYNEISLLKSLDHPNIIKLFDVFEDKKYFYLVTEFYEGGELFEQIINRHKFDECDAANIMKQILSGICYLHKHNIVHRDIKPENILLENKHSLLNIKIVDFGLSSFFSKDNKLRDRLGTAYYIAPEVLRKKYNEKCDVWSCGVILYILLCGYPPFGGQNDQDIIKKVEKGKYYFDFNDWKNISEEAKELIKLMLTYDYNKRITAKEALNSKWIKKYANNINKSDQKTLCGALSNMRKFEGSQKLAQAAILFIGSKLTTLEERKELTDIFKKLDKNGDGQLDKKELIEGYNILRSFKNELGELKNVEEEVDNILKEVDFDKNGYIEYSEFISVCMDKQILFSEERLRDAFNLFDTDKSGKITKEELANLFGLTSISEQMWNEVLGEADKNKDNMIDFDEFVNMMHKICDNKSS
Chain of Plasmodium falciparum protein kinase 6 (PK6, PF3D7_1337100) (Q8IDW1 1-305): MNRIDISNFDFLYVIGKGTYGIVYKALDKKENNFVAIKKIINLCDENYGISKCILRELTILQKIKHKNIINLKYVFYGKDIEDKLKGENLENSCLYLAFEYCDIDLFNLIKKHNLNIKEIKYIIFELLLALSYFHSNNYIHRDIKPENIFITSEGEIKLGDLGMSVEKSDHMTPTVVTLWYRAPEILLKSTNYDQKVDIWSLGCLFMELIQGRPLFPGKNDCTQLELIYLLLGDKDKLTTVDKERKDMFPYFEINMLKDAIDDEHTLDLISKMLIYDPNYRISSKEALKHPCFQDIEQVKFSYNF

As a reminder, the inhibition is the change of the read-out against control, counted positive when it falls. As to `CN(C)CCNCc1ccc(-c2ccc(-c3nc4ccc(F)cc4[nH]3)cc2)cc1`, the growth inhibition in assay [1] was 99% (active); in assay [4], 101% (active). The figures for the inhibition in assay [2] and in assay [3] were 8% and -4%, respectively. The result in assay [5], in assay [6], in assay [7] and in assay [8] was inactive.

Take `CCC(C)CN1CCN(c2cc(NC(=O)c3cccs3)ccn2)C(C)C1` (stereo not drawn): the results for the growth inhibition in assay [1] and in assay [4] were 72% (active) and 88% (active), respectively. The results for the inhibition in assay [2] and in assay [3] were 5% and 0%, respectively. For the same molecule, the outcome in assay [5], in assay [6], in assay [7] and in assay [8] was inactive.

As to `CS(=O)(=O)CCNCc1cccc(-c2ccc3c(Nc4ccc(Oc5ccccc5)cc4)ccnc3c2)c1`, the growth inhibition in assay [1] was 96% (active); in assay [4] it was 101% (active). Further, the values for the inhibition in assay [2] and in assay [3] were 18% and 6%, respectively. In addition, the result in assay [5], in assay [6], in assay [7] and in assay [8] was inactive.

Regarding `COc1cc(Cc2cnc(N)nc2N)cc(OCCCc2cc(OCc3ccccc3)no2)c1OC`, the values for the growth inhibition in assay [1] and in assay [4] were 4% and 86% (active), respectively. For the same molecule, the inhibition is 30% in assay [2] and 2% in assay [3]. Besides, the outcome in assay [5], in assay [6], in assay [7] and in assay [8] was inactive.

Consider `CCC1(C)CC(CCNCc2ccccc2O)(c2ccccc2OC)CCO1` (stereo not drawn), for which the figures for the growth inhibition in assay [1] and in assay [4] were 93% (active) and 94% (active), respectively. In addition, the inhibition in assay [2] was 10%; in assay [3], -2%. The result in assay [5], in assay [6], in assay [7] and in assay [8] was inactive.

Take `Cc1nc(N/C=C/c2ccc(O)cc2)cc(N2CCCC2)n1`: the growth inhibition in assay [1] was 54% (active); in assay [4], 93% (active). The inhibition in assay [2] was -11%; in assay [3] it was -2%. The outcome in assay [5], in assay [6], in assay [7] and in assay [8] was inactive.

With `CC1(C)N=C(N)N=C(N)N1OCCCOc1cccc(C(=O)O)c1`, the figures for the growth inhibition in assay [1] and in assay [4] were 96% (active) and 94% (active), respectively. The inhibition was 73% (active) in assay [2] and -6% in assay [3]. The outcome in assay [5], in assay [6], in assay [7] and in assay [8] was inactive.

As for `COc1ccc(C(=O)Nc2ccc3nc(N4CCCCC4)cc(C)c3c2)cc1[N+](=O)[O-]`, the values for the growth inhibition in assay [1] and in assay [4] were 7% and 96% (active), respectively. Besides, the inhibition in assay [2] is 17%; in assay [3], -9%. In addition, the outcome in assay [5], in assay [6], in assay [7] and in assay [8] was inactive.

Regarding `CCN(CCCNc1nc(=S)[nH]c2cc(OC)c(OC)cc12)c1ccccc1`, the results for the growth inhibition in assay [1] and in assay [4] were 23% and 100% (active), respectively. The inhibition in assay [2] was 14%; in assay [3], -2%. Also, the result in assay [5], in assay [6], in assay [7] and in assay [8] was inactive.

Regarding `CC(C)c1ccc(NS(=O)(=O)c2cccc(C(=O)NC3CCN(CC4CCCCC4)CC3)c2)cc1`, the growth inhibition is 69% (active) in assay [1] and 93% (active) in assay [4]. In addition, the results for the inhibition in assay [2] and in assay [3] were 71% (active) and 0%, respectively. Also, the result in assay [5], in assay [6], in assay [7] and in assay [8] was inactive.

Consider `CC(C)(C)c1nn(-c2ccccc2)c2[nH]c(=O)c(CNCCc3ccccc3)cc12`, for which the growth inhibition in assay [1] was 90% (active); in assay [4], 94% (active). The figures for the inhibition in assay [2] and in assay [3] were -7% and 0%, respectively. For the same molecule, the outcome in assay [5], in assay [6], in assay [7] and in assay [8] was inactive.

Take `CCOC(=O)c1ccc2nc(-c3ccc(C(=O)NC4CCN(Cc5ccccc5)CC4)s3)[nH]c2c1`: the growth inhibition in assay [1] is 95% (active); in assay [4], 100% (active). Moreover, the results for the inhibition in assay [2] and in assay [3] were 32% and -2%, respectively. Besides, the outcome in assay [5], in assay [6], in assay [7] and in assay [8] was inactive.

Regarding `NCC1CCCN1Cc1cccc(-c2cccc(-c3nc4ccc(F)cc4[nH]3)c2)c1` (stereo not drawn), the growth inhibition in assay [1] is 65% (active); in assay [4], 101% (active). The results for the inhibition in assay [2] and in assay [3] were 10% and 5%, respectively. Also, the result in assay [5], in assay [6], in assay [7] and in assay [8] was inactive.

`Cc1cc(NC(=O)Nc2ccc3sccc3c2)c2ccccc2n1`: the figures for the growth inhibition in assay [1] and in assay [4] were 57% (active) and 99% (active), respectively. The inhibition in assay [2] was 41%; in assay [3], 0%. In addition, the outcome in assay [5], in assay [6], in assay [7] and in assay [8] was inactive.

Regarding `CN(C)c1cc(NC(=O)Nc2ccc(SC(F)(F)F)cc2)c2ccccc2n1`, the growth inhibition in assay [1] and in assay [4] was 100% (active) each time. Moreover, the inhibition in assay [2] was 22%; in assay [3], -4%. For the same molecule, the outcome in assay [5], in assay [6], in assay [7] and in assay [8] was inactive.

Consider `CN1CCN(CC(=O)Nc2ccc(-c3ccc(-c4nc5ccc(C(F)(F)F)cc5[nH]4)s3)cc2)CC1`, for which the figures for the growth inhibition in assay [1] and in assay [4] were 73% (active) and 102% (active), respectively. Also, the figures for the inhibition in assay [2] and in assay [3] were 84% (active) and 5%, respectively. Moreover, the result in assay [5], in assay [6], in assay [7] and in assay [8] was inactive.

Turning to `Cc1cc2cc(-c3ccc(CN)cc3)ccc2nc1N`, the growth inhibition in assay [1] was 8%; in assay [4], 92% (active). The inhibition in assay [2] was 18%; in assay [3] it was 4%. Besides, the result in assay [5], in assay [6], in assay [7] and in assay [8] was inactive.

For the molecule `O=C(Nc1ccc(F)c(Cl)c1)NC1CCN(c2ccnc3cc(Cl)ccc23)C1` (stereo not drawn), the growth inhibition in assay [1] is 74% (active); in assay [4] it was 101% (active). The inhibition in assay [2] is 37%; in assay [3] it was -3%. The result in assay [5], in assay [6], in assay [7] and in assay [8] was inactive.

For the molecule `COc1cccc(Nc2nc(C)cc(NC3CCCC3)n2)c1`, the growth inhibition in assay [1] is 79% (active); in assay [4] it was 101% (active). Moreover, the inhibition in assay [2] was 41%; in assay [3] it was 1%. The result in assay [5], in assay [6], in assay [7] and in assay [8] was inactive.

As to `O=S(=O)(NCCN1CCCC1)c1ccc(-c2cccc(CNC3Cc4ccccc4C3)c2)s1`, the growth inhibition in assay [1] was 69% (active); in assay [4], 98% (active). In addition, the inhibition in assay [2] was 57% (active); in assay [3], 2%. Moreover, the result in assay [5], in assay [6], in assay [7] and in assay [8] was inactive.

Consider `Fc1cccc(Nc2nc(NCc3ccc4ccsc4c3)nc(Nc3cccc(F)c3)n2)c1`, for which the results for the growth inhibition in assay [1] and in assay [4] were 11% and 94% (active), respectively. For the same molecule, the inhibition in assay [2] was -2%; in assay [3], -1%. The result in assay [5], in assay [6], in assay [7] and in assay [8] was inactive.
